# Screening results as filed in PubChem BioAssay.
# Mtb hypoxia rep – PubChem AID 1159583 | 300,000 tested, 0.1% active | fluorescence inhibition, % (test concentration not listed) | M. tuberculosis hypoxia-regulated fluorescent reporter, fluorescence; in the data active = fluorescence inhibition mostly above about 23%, no sharp cut-off; inactive = mostly below about 17%
# ugtP null kill – growth inhibition of ugtP-null S. aureus, primary screen, RN4220 ugtP deletion, OD600. 16 h. growth inhibition, % (concentration not given with the values). 330,000 tested, 0.54% active; in the data active = growth inhibition above about 68%;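 also: plate controls were untreated wells for no effect and antibiotic for full effect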
# PriA SSB inh – inhibitors of Klebsiella pneumoniae PriA binding to SSB C-terminal tail, primary screen, biochemical, AlphaScreen; PriA–SSB C-terminal tail interaction (Klebsiella pneumoniae); AlphaScreen SSBct-PriA binding, biotinylated peptide; inhibition, % at 33 µM; 430,000 tested, 0.6% active; AID 1272365, 2023; in the data active = inhibition mostly above about 37%, no sharp cut-off; inactive = mostly below about 20%;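 also: plate controls were negative control peptide for no effect and reference peptide for full effect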
# Mtb betalactam – beta-lactam sensitization of Mtb H37Rv, H37Rv; inhibition, % at 25 µM; M. tuberculosis H37Rv growth with meropenem, percent inhibition; 330,000 tested, 0.27% active; call rule not given here;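 also: growth measured after seven days incubation then overnight dye step; 0% = bacteria only wells and 100% = bacteria with antibiotic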
# Sa RN4220 lethal – growth inhibition of S. aureus RN4220, primary screen, OD600 | 16 h | inhibition, % (concentration not given with the values) | 330,000 tested, 0.33% active | AID 1259311, 2017; in the data active = inhibition above about 85%;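 also: plate controls were untreated cells for no effect and reference antibiotic for full effect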
# Active calls of the source: *; ? = inconclusive; · = no result shown; ! = not active in a repeat. The list is not random: actives were taken first. Their share in the collection is about 1%.
SMILES,Mtb hypoxia rep,ugtP null kill,PriA SSB inh,Mtb betalactam,Sa RN4220 lethal
COc1ccc(S(=O)(=O)Nc2c(C(=O)O)[nH]c3ccc(OC)cc23)c(OC)c1,7,5,106*,-3,9
CC1=CC(C)(C)Nc2ccccc21,7,7,53*!,-3,5
Cc1ccc(Cl)cc1NC(=O)C1CCCN1S(=O)(=O)c1ccc(-c2ccc(=O)[nH]n2)s1 (stereo not given),-9,97*,9,-1,97*
O=C(/C=C/c1cccs1)NC(=S)Nc1ccc(C(=O)O)cc1,·,·,-16,24,·
CCCCCCCC#Cc1ccccc1C=NS(=O)c1ccc(C)cc1 (stereo not given),5,99*,-45,·,-2
COc1ccc(-c2cc3c(SCc4cccc(Cl)c4)nccn3n2)cc1,·,·,0,·,·
Cc1cccc(S(=O)(=O)Nc2ccc(-c3ccc4nnc(-c5ccccn5)n4n3)cc2)c1,·,·,79*,·,·
O=C(Nc1cccs1)N1CCN(c2ccc3nncn3n2)CC1,·,·,5,·,·
OCCCNC(=S)Nc1ccc2nccnc2c1,11,9,24,-3,5
O=C(NCC(O)(c1cccs1)C1CC1)c1nc2ccccc2s1 (stereo not given),·,·,-9,·,·
O=C(Nc1nc(-c2ccccn2)cs1)c1cc(Cl)ccc1Cl,·,·,86*,·,·
O=C(N/C(=C/c1ccc([N+](=O)[O-])cc1)C(=O)N1CCCC1)c1ccccc1,19,-3,-4,-4,2
Cn1c(=NC(=O)c2ccc(S(=O)(=O)N3CCc4ccccc43)cc2)sc2cc(F)ccc21,·,·,-8,·,·
Clc1cccc(CSc2nccn2-c2ccccc2)c1,·,16,53*,3,11
NC(=NOC(=O)CCC1CCCC1)c1ccncc1,·,·,-23,·,·
COc1ccc(C(=O)c2oc3ccccc3c2NC(=O)c2cccs2)cc1Cl,·,·,-10,·,·
CCCCCCN(C(=O)CCl)c1ccccc1,23,19,-7,99,12
CC(=O)N1CCc2c(sc(NC(=O)Cc3ccc(F)cc3)c2C#N)C1,-5,-2,60*,5,4
COc1ccc(C(=O)C(CN2CCCC2)c2ccccc2)cc1 (stereo not given),·,·,-3,100,·
CN(C)S(=O)(=O)c1cccc(NC(=O)COC(=O)c2ccc3c(c2)OCO3)c1,13,17,1,-5,4
O=C(NC(NC(=S)Nc1cccc(C(=O)O)c1)C(Cl)(Cl)Cl)OCc1ccccc1 (stereo not given),4,9,5,-6,3
O=C(OCC#CCSc1nnc(-c2ccc(Br)cc2)o1)c1cccs1,41*,-1,-61,100,9
CC1CC(C)CN(c2oc(-c3ccccc3F)nc2C#N)C1 (stereo not given),2,9,50*,1,5
O=C1N=C(N2CCOCC2)S/C1=C/c1ccc2noc(-c3ccccc3)c2c1,·,·,4,·,·
O=S(=O)(NC1CC(NS(=O)(=O)OCC(Cl)(Cl)Cl)C2CCCCC12)OCC(Cl)(Cl)Cl (stereo not given),5,95*,1,-15,101*
SMILES,Mtb hypoxia rep,ugtP null kill,PriA SSB inh,Mtb betalactam,Sa RN4220 lethal
Cc1ccc(-n2c(Cl)c(Cl)nc(Cl)c2=O)cc1,1,100*,-8,100,100*
Cc1ccc(-c2nnc(NC(=O)c3ccc([N+](=O)[O-])o3)o2)c(C)c1,·,92*,-2,99,-3
O=C(Nc1ccc(S(=O)(=O)N2CCCCC2)cc1)c1cccc(N2C(=O)CCC2=O)c1,·,·,1,·,·
CCCC(CN1CCCC1CN1C(N)=NCC1Cc1ccccc1)N1CC(Cc2ccccc2)N(CCCC2CCCC2)C1=N (stereo not given),·,101*,·,·,101*
COc1cnc(-c2ccccn2)nc1Oc1ccc(Cl)cc1,6,1,52*,4,-1
O=C(Nc1ccccc1F)c1cc(C2CCN(C(=O)c3cccs3)CC2)[nH]n1,·,·,2,·,·
Cc1ccc(S(=O)(=O)N2[C@@H](c3ccc(C(C)(C)C)cc3)C(C(=O)O)=CC[C@H]2c2ccc(Cl)cc2)cc1,-4,80,-8,2,99*
C/C(=N/NC(=S)NCc1ccco1)c1cccc([N+](=O)[O-])c1,·,·,66*,·,·
CC(C)c1cc(=O)[nH]c(-n2nc(-c3cccs3)cc2NC(=O)c2cc(Cl)ccc2Cl)n1,·,·,1,·,·
O=C(Nc1nnc(-c2ccccc2)s1)c1ccccc1O,7,94*,-10,-3,91*
O=C(CCCSc1ccc(NC(=O)C2CC2)nn1)NC1CC1,·,·,3,·,·
O=C1CN(C(=O)COC(=O)c2ccc(Cl)cc2)c2ccccc2N1,-4,7,2,·,2
Cc1cc(C)cc(Oc2ccccc2C=NO)c1,·,87*,-1,·,-3
O=C(Nc1nnc(C2CCCO2)s1)c1ccccn1 (stereo not given),·,·,110*,·,·
